From PubChem BioAssay AID1159580 (chemical genetic matrix, 2015)
Where “and” joins values, the source holds several entries; their conditions need not be identical. Equal values may be shown once. Screen size: about 5,500 compounds; about 2,000 (36%) were called active. Roughly 18% stayed inconclusive and do not appear here. No stated cut-off is given here; in the data, active means normalized growth mostly below about 0.91 (no sharp cut-off); inconclusive means no clear call, values can overlap the other calls; inactive means mostly above about 0.92. The list shows a part of the results.

Assay: chemical genetic growth profiling, strain panel (AID 1159580);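 further: tested at 20 µM; growth read once vehicle control cultures reached saturation at 30 °C; 1 = growth at the plate median or of vehicle wells; lower values mean less growth of the strain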
Settings: S. cerevisiae deletion strains, growth OD

Measured: normalized growth

CCC(=O)c1c(O)cc(O)cc1O
inactive: locus YAL013W, strain DEP1, hits give low values 1.01 | locus YAL021C, strain ccr4, hits give low values 0.953 | locus YAL026C, strain drs2, hits give low values 0.975 | locus YAL030W, strain snc1, hits give low values 0.983 | locus YBL061C, strain skt5, hits give low values 0.98 | locus YBR009C, strain hhf1, hits give low values 1.03 | locus YBR021W, strain FUR4, hits give low values 1.03 | locus YBR023C, strain chs3, hits give low values 0.994 | locus YBR171W, strain sec66, hits give low values 0.979 | locus YBR229C, strain ROT2, hits give low values 0.994 | locus YBR231C, strain swc5, hits give low values 0.987 | locus YBR279W, strain paf1, hits give low values 0.992 | locus YCL011C, strain gbp2, hits give low values 0.989 | locus YCL016C, strain dcc1, hits give low values 0.974 | locus YCL029C, strain bik1, hits give low values 0.982 | locus YCL069W, strain vba3, hits give low values 0.992 | locus YCR088W, strain abp1, hits give low values 0.991 | locus YDL005C, strain med2, hits give low values 0.977 | locus YDL035C, strain GPR1, hits give low values 1.01 | locus YDL040C, strain nat1, hits give low values 0.99 | locus YDL074C, strain BRE1, hits give low values 1 | locus YDL101C, strain DUN1, hits give low values 1.01 | locus YDL134C, strain PPH21, hits give low values 1.01 | locus YDL185W, strain tfp1, hits give low values 0.972 | locus YDL192W, strain arf1, hits give low values 0.981 | locus YDR001C, strain nth1, hits give low values 0.987 | locus YDR069C, strain doa4, hits give low values 0.983 | locus YDR101C, strain arx1, hits give low values 0.975 | locus YDR137W, strain rgp1, hits give low values 0.968 | locus YDR150W, strain NUM1, hits give low values 1 | locus YDR159W, strain sac3, hits give low values 0.995 | locus YDR162C, strain NBP2, hits give low values 1 | locus YDR195W, strain ref2 0.955 | locus YDR297W, strain sur2, hits give low values 0.982 | locus YDR318W, strain mcm21, hits give low values 0.977 | locus YDR334W, strain swr1, hits give low values 0.979 | locus YDR335W, strain msn5, hits give low values 0.986 | locus YDR388W, hits give low values 0.981 | locus YDR392W, strain spt3, hits give low values 0.968 | locus YDR502C, strain sam2, hits give low values 0.979 | locus YEL003W, strain gim4, hits give low values 0.99 | locus YEL037C, strain rad23, hits give low values 0.982 | locus YEL061C, strain CIN8 (second series), hits give low values 0.992 | locus YEL061C, strain CIN8, hits give low values 1 | locus YER015W, strain faa2, hits give low values 0.991 | locus YER016W, strain bim1, hits give low values 0.968 | locus YER110C, hits give low values 0.979 | locus YER111C, strain swi4, hits give low values 1 | locus YER155C, strain BEM2 (second series), hits give low values 0.983 | locus YER155C, strain BEM2, hits give low values 0.989 | locus YER167W, strain BCK2, hits give low values 1.01 | locus YFR010W, strain ubp6, hits give low values 0.998 | locus YGL078C, strain dbp3, hits give low values 0.975 | locus YGL086W, strain mad1, hits give low values 0.995 | locus YGL167C, strain pmr1, hits give low values 0.974 | locus YGL173C, strain kem1, hits give low values 1.01 | locus YGL227W, strain vid30, hits give low values 0.993 | locus YGL240W, strain doc1, hits give low values 1 | locus YGL248W, strain PDE1, hits give low values 1.01 | locus YGL253W, strain hxk2, hits give low values 0.986 | locus YGR078C, strain PAC10, hits give low values 1.01 | locus YGR135W, strain pre9, hits give low values 0.985 | locus YGR229C, strain SMI1, hits give low values 0.992 | locus YGR252W, strain gcn5, hits give low values 0.921 | locus YHR013C, strain ard1, hits give low values 0.938 | locus YHR027C, strain rpn1, hits give low values 1.01 | locus YHR030C, strain SLT2, hits give low values 1.01 | locus YHR079C, strain IRE1 (second series), hits give low values 0.978 | locus YHR079C, strain IRE1, hits give low values 1.03 | locus YHR094C, strain hxt1, hits give low values 0.983 | locus YHR129C, strain ARP1, hits give low values 0.999 | locus YHR142W, strain chs7, hits give low values 0.989 | locus YHR200W, strain rpn10, hits give low values 0.972 | locus YIL066C, strain RNR3, hits give low values 1.01 | locus YIL073C, strain SPO22, hits give low values 1.07 | locus YIL125W, strain kgd1, hits give low values 0.984 | locus YIR030C, strain dcg1, hits give low values 0.979 | locus YJL092W, strain hpr5, hits give low values 0.987 | locus YJL095W, strain BCK1 (second series), hits give low values 0.995 | locus YJL095W, strain BCK1, hits give low values 1 and 1.02 | locus YJL115W, strain asf1, hits give low values 0.996 | locus YJL129C, strain trk1, hits give low values 0.996 | locus YJL134W, strain LCB3, hits give low values 0.999 | locus YJL154C, strain vps35, hits give low values 0.975 | locus YJL164C, strain tpk1, hits give low values 0.993 | locus YJL166W, strain qcr8, hits give low values 0.991 | locus YJL168C, strain set2, hits give low values 0.979 | locus YJL187C, strain SWE1 (second series), hits give low values 1.01 | locus YJR043C, strain POL32, hits give low values 1.01 | locus YJR066W, strain TOR1, hits give low values 0.97 | locus YJR075W, strain HOC1, hits give low values 1.01
